Experimental data from PubChem BioAssay.
Activity calls are given as the source filed them.

Tests used:
[1] = system: PRMT1 (protein arginine N-methyltransferase 1); assay: small molecules binding arginine methyltransferase PRMT1 – biochemical, small-molecule microarray, 635 nm fluorescence, primary screen (AID 1088); settings: higher = more signal;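 note: binding of Prmt1 protein to compounds spotted on small-molecule microarray slides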
[2] = growth effects on S. cerevisiae YJM789 – YJM789 clinical isolate, OD600, 24 h, basal, primary screen (AID 1089); settings: higher = more signal, called active from +8 up or from −8 down;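 note: growth of clinical yeast isolate S. cerevisiae YJM 789 seeded 1000 cells per well; test concentration not given here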
[3] = S. pombe growth modifiers, basal conditions – strain 972, OD600, 24 h, no modulator, primary screen (AID 1090);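 note: basal condition with compound alone and no growth modifier present; test concentration not given here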; settings: S. pombe 972 growth, higher = more signal, called active from +8 up or from −8 down
[4] = budding yeast growth modifiers under rapamycin – strain BY4716, OD600, 96 h, primary screen (AID 1091); note: test concentration not given here; settings: S. cerevisiae BY4716 + rapamycin, higher = more signal, called active from +8 up or from −8 down
[5] = target: Torsin-1A-interacting protein 2 (Homo sapiens) (UniProt Q8NFQ8); assay: small molecules binding lysate-expressed LULL1 – cell lysate, human LULL1 lysate, 635/667 nm fluorescence, primary screen (AID 1092); settings: small-molecule microarray, hLULL1 lysate binding, 635 nm fluorescence; higher = more signal;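 note: probe is lysate of COS7 cells overexpressing human LULL1; score merges per-feature 667 nm fluorescence with signal-to-noise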
Chain of Torsin-1A-interacting protein 2 (Homo sapiens) (Q8NFQ8 whole entry, looked up): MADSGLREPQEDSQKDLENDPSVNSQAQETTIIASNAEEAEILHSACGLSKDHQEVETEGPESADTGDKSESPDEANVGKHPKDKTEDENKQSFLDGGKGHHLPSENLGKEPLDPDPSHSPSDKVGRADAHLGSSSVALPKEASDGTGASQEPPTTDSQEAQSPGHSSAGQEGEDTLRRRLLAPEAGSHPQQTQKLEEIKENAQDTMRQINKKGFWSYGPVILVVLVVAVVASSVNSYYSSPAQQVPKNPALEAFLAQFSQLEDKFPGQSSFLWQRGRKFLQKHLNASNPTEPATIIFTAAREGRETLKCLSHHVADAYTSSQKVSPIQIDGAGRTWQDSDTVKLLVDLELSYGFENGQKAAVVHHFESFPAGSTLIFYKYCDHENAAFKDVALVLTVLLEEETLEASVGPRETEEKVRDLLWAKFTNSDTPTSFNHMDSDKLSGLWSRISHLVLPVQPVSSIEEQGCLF

[6] = optical density change of DRC41 E. coli – strain DRC41, OD650, 24 h, E. coli filamentation project, primary screen (AID 1093);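 note: MC1000 strain lacking acrAB efflux and sulA so SOS filamentation is blocked; test concentration not given here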; settings: E. coli DRC41 growth, higher = more signal, called active from +8 up or from −8 down
[7] = probe aLefty2 binding to arrayed compounds – biochemical, biotinylated probe, 635/667 nm fluorescence, primary screen (AID 1094); settings: small-molecule microarray, higher = more signal;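 note: score merges spot fluorescence near 667 nm with spot signal-to-noise ratio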
[8] = system: Noggin (protein binding on small-molecule microarray); assay: small molecules binding Noggin protein – biochemical, 635/667 nm fluorescence, primary screen (AID 1095); settings: 635 nm fluorescence, higher = more signal;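 note: score merges 667 nm feature fluorescence with signal to noise over triplicate slides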
[9] = target: Neurogenic locus notch homolog protein 3 (Homo sapiens) (UniProt Q9UM47); assay: small molecules binding NOTCH3 protein – biochemical, 635/667 nm fluorescence, primary screen (AID 1096); settings: small-molecule microarray, 635 nm fluorescence, higher = more signal
Chain of Neurogenic locus notch homolog protein 3 (Homo sapiens) (Q9UM47 whole entry, looked up): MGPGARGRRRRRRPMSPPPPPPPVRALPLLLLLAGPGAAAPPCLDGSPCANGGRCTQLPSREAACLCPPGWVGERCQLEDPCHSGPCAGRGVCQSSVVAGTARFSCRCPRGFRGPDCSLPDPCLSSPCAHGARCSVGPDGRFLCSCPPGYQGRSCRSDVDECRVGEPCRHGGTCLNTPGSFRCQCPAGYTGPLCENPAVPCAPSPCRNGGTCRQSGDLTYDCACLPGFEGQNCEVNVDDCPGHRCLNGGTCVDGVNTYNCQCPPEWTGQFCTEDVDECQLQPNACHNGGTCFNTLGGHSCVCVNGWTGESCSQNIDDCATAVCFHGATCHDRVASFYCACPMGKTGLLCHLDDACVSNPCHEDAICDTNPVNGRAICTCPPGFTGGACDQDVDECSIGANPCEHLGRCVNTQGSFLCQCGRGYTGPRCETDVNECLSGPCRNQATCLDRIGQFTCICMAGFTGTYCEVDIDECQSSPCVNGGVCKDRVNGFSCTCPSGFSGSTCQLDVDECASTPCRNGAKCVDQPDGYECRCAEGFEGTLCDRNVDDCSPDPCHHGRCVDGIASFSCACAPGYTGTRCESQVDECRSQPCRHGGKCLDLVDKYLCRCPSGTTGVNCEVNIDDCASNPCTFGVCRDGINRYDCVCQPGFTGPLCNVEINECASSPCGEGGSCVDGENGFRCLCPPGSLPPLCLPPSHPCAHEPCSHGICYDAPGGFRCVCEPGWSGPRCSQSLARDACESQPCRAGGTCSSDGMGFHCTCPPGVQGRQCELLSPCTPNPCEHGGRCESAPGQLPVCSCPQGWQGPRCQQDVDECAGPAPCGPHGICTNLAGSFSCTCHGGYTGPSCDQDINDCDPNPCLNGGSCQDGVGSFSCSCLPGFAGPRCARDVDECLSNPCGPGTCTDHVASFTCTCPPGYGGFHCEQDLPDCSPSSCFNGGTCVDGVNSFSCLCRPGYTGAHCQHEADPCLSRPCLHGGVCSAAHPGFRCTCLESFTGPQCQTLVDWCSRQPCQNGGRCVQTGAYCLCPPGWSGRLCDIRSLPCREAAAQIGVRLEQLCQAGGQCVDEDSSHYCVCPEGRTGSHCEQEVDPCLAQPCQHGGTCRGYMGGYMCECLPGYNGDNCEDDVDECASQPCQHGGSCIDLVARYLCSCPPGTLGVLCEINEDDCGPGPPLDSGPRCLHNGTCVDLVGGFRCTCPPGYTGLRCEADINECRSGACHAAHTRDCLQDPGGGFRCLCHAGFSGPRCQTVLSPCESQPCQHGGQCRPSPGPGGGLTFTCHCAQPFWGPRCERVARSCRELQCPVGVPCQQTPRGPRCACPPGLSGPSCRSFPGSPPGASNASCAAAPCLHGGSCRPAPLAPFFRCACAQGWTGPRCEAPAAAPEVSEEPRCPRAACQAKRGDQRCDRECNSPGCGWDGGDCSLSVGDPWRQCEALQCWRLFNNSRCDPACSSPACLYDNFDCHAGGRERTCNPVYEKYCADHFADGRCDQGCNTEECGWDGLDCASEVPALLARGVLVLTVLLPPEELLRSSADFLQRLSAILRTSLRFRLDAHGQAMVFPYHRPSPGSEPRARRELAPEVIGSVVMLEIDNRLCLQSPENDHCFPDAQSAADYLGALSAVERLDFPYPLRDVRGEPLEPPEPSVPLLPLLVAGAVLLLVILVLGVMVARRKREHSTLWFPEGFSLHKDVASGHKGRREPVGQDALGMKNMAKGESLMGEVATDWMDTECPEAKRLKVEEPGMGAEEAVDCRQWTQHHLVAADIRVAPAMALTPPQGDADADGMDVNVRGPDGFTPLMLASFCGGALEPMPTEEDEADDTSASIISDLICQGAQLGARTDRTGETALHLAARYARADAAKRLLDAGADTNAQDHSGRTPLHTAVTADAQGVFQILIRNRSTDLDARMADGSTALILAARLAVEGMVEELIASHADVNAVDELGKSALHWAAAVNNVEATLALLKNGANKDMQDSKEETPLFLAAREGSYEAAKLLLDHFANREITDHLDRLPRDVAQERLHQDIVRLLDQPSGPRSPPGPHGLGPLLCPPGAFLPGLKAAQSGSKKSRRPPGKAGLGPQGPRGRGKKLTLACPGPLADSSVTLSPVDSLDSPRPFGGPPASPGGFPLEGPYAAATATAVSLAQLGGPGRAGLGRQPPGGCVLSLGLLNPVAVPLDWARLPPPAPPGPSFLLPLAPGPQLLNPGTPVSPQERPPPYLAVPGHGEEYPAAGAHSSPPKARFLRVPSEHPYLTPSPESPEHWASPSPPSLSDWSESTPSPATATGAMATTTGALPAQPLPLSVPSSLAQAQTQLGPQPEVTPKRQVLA

[10] = probe aEGFR binding to arrayed compounds – biochemical, biotinylated probe, 635/667 nm fluorescence, primary screen (AID 1097); settings: small-molecule microarray, higher = more signal;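 note: probe is a biotinylated anti-EGFR antibody binding compounds printed on slides; score combines fluorescence near 667 nm and signal to noise of each spot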

Compound	composite z-score [1]	z-score [2]	z-score [3]	z-score [4]	composite z-score [5]	z-score [6]	composite z-score [7]	composite z-score [8]	composite z-score [9]	composite z-score [10]
CCOC(=O)C[C@H]1[C@H](OC(=O)c2ccc(C(=O)c3ccccc3)cc2)[C@@H](NC(=O)c2ccc(-c3ccccc3)cc2)c2cc(OCCCO)ccc2N1C(=O)Cc1ccc(OC)cc1	0.845	0.233 (inactive)	0.838 (inactive)	0.876 (inactive)	0.861	0.24 (inactive)	0.259	0.601	0.378	-0.0302
NCCCCCNC(=O)[C@H]1C[C@H]2C(=O)N3CCC[C@H]3C(=O)N2[C@H]1c1cccc(OCCO)c1	1.56	0.372 (inactive)	-1.53 (inactive)	0.674 (inactive)	3.15	0.0425 (inactive)	0.767	-0.321	0.0389	0.102
CCCC=C(CCC)[C@@H](NS(=O)(=O)c1ccc(C(F)(F)F)cc1)c1ccccc1	0.907	1.22 (inactive)	1.46 (inactive)	3.03 (inactive)	1.41	-1.74 (inactive)	0.0749	-0.0917	0.275	-0.0415
COCCOC(=O)N1C(=O)[C@@]2(c3cc(C#CCCO)ccc31)[C@H](c1ccc(OCCO)cc1)N1[C@H](c3ccccc3)[C@H](c3ccccc3)OC(=O)[C@H]1[C@@H]2C(=O)Nc1nc2ccccc2s1	1.42	1.61 (inactive)	1.26 (inactive)	2.48 (inactive)	1.26	0.235 (inactive)	0.151	1.13	1.08	0.197
CC(C)(C)OC(=O)CC[C@@]1(C(=O)NCC(O)CO)N=C(c2ccc(OCCCO)cc2)O[C@@H]1c1ccccc1CN=[N+]=[N-] (stereo not given in full)	0.782	-0.614 (inactive)	0.0076 (inactive)	-0.753 (inactive)	2.89	0.188 (inactive)	-0.0691	0.153	0.558	-0.0229
COC(=O)[C@@]1(Cc2ccc(OC)cc2)[C@H]2c3cc(C(=O)N4CCCC4)n(CCc4c[nH]c5ccc(O)cc45)c3C[C@H]2CN1C(=O)c1ccccc1	0.66	0.277 (inactive)	1.16 (inactive)	0.687 (inactive)	3.16	0.573 (inactive)	0.379	-0.0208	1.12	0.262
O=C1[C@H]2C=C(I)[C@H](C[C@@H]2OCCOCCO)[C@@]12CO2	0.582	0.0387 (inactive)	-0.342 (inactive)	-0.155 (inactive)	0.6	-0.935 (inactive)	-0.239	0.513	0.733	-0.027
CCOC(=O)C[C@H]1[C@H](OC(=O)c2ccc(C(=O)c3ccccc3)cc2)[C@@H](NC(=O)CC(C)C)c2cc(OCCCO)ccc2N1C(=O)c1ccccc1	1.34	-0.327 (inactive)	-0.333 (inactive)	0.276 (inactive)	2.03	-0.747 (inactive)	0.0769	0.937	0.961	0.0807
